# From PubChem BioAssay (NCATS)
# Results filed as inconclusive are left out. Where a call stands in place of a potency, no number is given. Values without a mark were called inactive. Activity calls are given as the source filed them. Calls come from the whole dose curve; as a rule, active = well fitted curve in the direction sought with a large enough effect; inconclusive = small, poorly fitted or top-dose-only effect, or another doubt; inactive = no such curve, though single readings can be large; an effect the other way counts as inactive or inconclusive.
# Experiments:
# SKOV3 = assay: Primary qHTS to identify gynecologic anti-cancer compounds using libraries of approved drugs and bioactive compounds (AID 1345084); conditions: Gynecologic cancer cell panel viability, ATPlite luminescence, 48 h; series mostly up to 57.5 µM; note: nearly all actives have a fitted effect of over 55% in size
# Procedure, shortened: (§1)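 Five-point cytotoxicity, 48 h drug exposure at 37 C, 5% CO2, on cells seeded 16 h beforehand. ATP content read by ATPlite luminescence.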
# Tov-21-G = assay: as above; conditions: Gynecologic cancer cell panel viability, ATPlite luminescence, 48 h; series mostly up to 57.5 µM
# Procedure, shortened: as §1
# Tov112D = assay: as above; conditions: Gynecologic cancer cell panel viability, ATPlite luminescence, 48 h; series mostly up to 57.5 µM
# Procedure, shortened: as §1
# [1] = qHTS assay to identify inhibitors of the type 1 interferon - major histocompatibility complex class I in skeletal muscle: Counter screen cell viability and HiBit confirmation (AID 1347412); conditions: iHSKM muscle cells + IFN-b, HiBiT or CellTiter-Glo, 24 h; note: nearly all actives have a fitted effect of over 60% in size
# Procedure, shortened: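 Luminescence read-out: Nano-Glo HiBiT lytic signal from C-terminally HiBiT-tagged HLA-B in CRISPR-edited human myoblasts, plus CellTiter Glo ATP as viability counter screen. IFN-beta 4.0 ng/ml; 24 hrs treatment at 37 C, 5% CO2.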
# Potency is the fitted concentration of half-maximal effect.
smiles,measurement,setting,value
CC(C)=CCCC1(C)C=Cc2c(c(C)cc3c2[nH]c2ccccc23)O1 (stereo not given),Potency,SKOV3,8910 nM (active)
same,Potency,Tov-21-G,inactive
same,Potency,Tov112D,inactive
Nc1nc2c(c(N3CCNCC3)n1)CCC1=C2[C@@H]2CCCC[C@@H]2O1,Potency,SKOV3,inactive
same,Potency,Tov-21-G,inactive
same,Potency,Tov112D,inactive
OC[C@H]1O[C@@H](O[C@H]2[C@H](OCCc3ccccc3)O[C@H](CO)[C@@H](O)[C@@H]2O)[C@H](O)[C@@H](O)[C@@H]1O,Potency,SKOV3,inactive
same,Potency,Tov-21-G,inactive
same,Potency,Tov112D,inactive
CC(C)c1cc2c(c(O)c1O)[C@@]13CCCC(C)(C)[C@@H]1[C@H](OC3=O)C2=O,Potency,SKOV3,inactive
same,Potency,Tov-21-G,inactive
same,Potency,Tov112D,inactive
NC(=O)c1csc(C2OC(CO)C(O)C2O)n1 (stereo not given),Potency,SKOV3,inactive
same,Potency,Tov-21-G,inactive
same,Potency,Tov112D,inactive
CC(C)(C)NS(=O)(=O)c1cncc(-c2cc(F)c3nc(N)nn3c2)c1,Potency,SKOV3,inactive
same,Potency,Tov-21-G,inactive
same,Potency,Tov112D,inactive
C=CC(C)(C)c1[nH]c2cc3c(cc2c1CC1NC(=O)C2=CCCN2C1=O)C=CC(C)(C)O3 (stereo not given),Potency,SKOV3,inactive
same,Potency,Tov-21-G,inactive
same,Potency,Tov112D,inactive
FC(F)(F)c1cc(-c2ncn(/C=C\c3nnco3)n2)cc(C(F)(F)F)c1,Potency,SKOV3,inactive
same,Potency,Tov-21-G,inactive
same,Potency,Tov112D,inactive
CCOc1cc2ncc(C#N)c(Nc3ccc(F)c(Cl)c3)c2cc1NC(=O)/C=C/CN(C)C,Potency,SKOV3,398 nM (active)
same,Potency,Tov-21-G,1000 nM (active)
same,Potency,[1]; HiBiT,1980 nM (active)
same,Potency,[1]; Viability,17600 nM (active)
C=C1[C@@H]2CC[C@@H]3[C@@](CCC4C(C(=O)O)(C(=O)O)C[C@@H](O[C@@H]5O[C@H](CO)[C@@H](O)[C@H](O)[C@H]5OC(=O)CC(C)C)C[C@]43C)(C2)[C@H]1O (stereo not given in full),Potency,SKOV3,inactive
same,Potency,Tov-21-G,inactive
same,Potency,Tov112D,inactive
C=C(C(=O)O)C1CC2=C(C)CCCC2(C)C[C@@H]1O (stereo not given in full),Potency,SKOV3,inactive
same,Potency,Tov-21-G,inactive
same,Potency,Tov112D,inactive
C=C[C@]1(C)C[C@H](O)[C@@H]2[C@H](OC(=O)[C@@H]2C)C1/C(C)=C/O[C@@H]1O[C@H](CO)[C@@H](O)[C@H](O)[C@H]1O (stereo not given in full),Potency,SKOV3,inactive
same,Potency,Tov-21-G,inactive
same,Potency,Tov112D,inactive
CCCCNc1ccc(-c2ccc(CN3CCOCC3)cn2)c(NC2CCC(O)CC2)c1 (stereo not given),Potency,SKOV3,inactive
same,Potency,Tov-21-G,inactive
same,Potency,Tov112D,inactive
CC(=O)O[C@@H]1[C@@H](OC(=O)/C=C/c2ccccc2)[C@@H](OC(C)=O)[C@H](O[C@H]2[C@@H]3C=CO[C@@H](O[C@@H]4O[C@H](CO)[C@@H](O)[C@H](O)[C@H]4O)[C@@H]3[C@@]3(CO)O[C@@H]23)O[C@H]1C,Potency,SKOV3,inactive
same,Potency,Tov-21-G,inactive
same,Potency,Tov112D,inactive
COc1cc(N2CCC(N3CCN(C)CC3)CC2)ccc1Nc1ncc(Cl)c(-c2c[nH]c3ccccc23)n1,Potency,SKOV3,3980 nM (active)
same,Potency,Tov-21-G,8910 nM (active)
same,Potency,Tov112D,20000 nM (active)
CC1(CCOC2OC(CO)C(O)C(O)C2O)CCC23OC2(C1)C(O)CC1C(C)(C(=O)O)CCCC13C (stereo not given),Potency,SKOV3,inactive
same,Potency,Tov-21-G,inactive
same,Potency,Tov112D,inactive
COc1ccc(CC2C(=O)NC(C)C(=O)N(C)C3Cc4ccc(cc4)Oc4cc(ccc4OC4OC(CO)C(O)C(O)C4O)CC(C(=O)NC(C)C(=O)NC(C)C(=O)N2C)N(C)C3=O)cc1 (stereo not given),Potency,SKOV3,1410 nM (active)
same,Potency,Tov-21-G,1260 nM (active)
same,Potency,Tov112D,501 nM (active)
CC(=O)OC1/C(C)=C/C(=O)C(OC(C)=O)C(C)(C)/C=C/C(C)C(=O)C2(OC(C)=O)CC(C)C(OC(=O)c3ccccc3)C12 (stereo not given),Potency,SKOV3,inactive
same,Potency,Tov-21-G,inactive
same,Potency,Tov112D,inactive
CC(=O)OC1C(O)CC2(C)C(CCC(C)C23Cc2c(O)cc(CO)c(C=O)c2O3)C1(C)C (stereo not given),Potency,SKOV3,inactive
same,Potency,Tov-21-G,inactive
same,Potency,Tov112D,inactive
O=C(NCc1ccc(F)cc1)C(=O)c1c[nH]c2ccccc12,Potency,SKOV3,inactive
same,Potency,Tov-21-G,inactive
same,Potency,Tov112D,inactive
CC(=O)C1=C(C)N(c2cccc(C(F)(F)F)c2)C(=O)N[C@H]1c1ccc(C#N)nc1,"activity change, negative = cytotoxicity",SKOV3,12.1% [at 11.6 µM]
same,"activity change, negative = cytotoxicity",Tov-21-G,3.34% [at 11.6 µM]
same,"activity change, negative = cytotoxicity",Tov112D,-8.52% [at 11.6 µM]
Cc1[nH]c2ccccc2c1C1=C(NCCc2ccc(F)cc2)C(=O)N(C)C1=O,Potency,SKOV3,inactive
same,Potency,Tov-21-G,inactive
same,Potency,Tov112D,inactive
C[C@@H]1CCC2C(C)(C)[C@H](O)CC[C@]2(C)[C@@]12Cc1c(O)cc3c(c1O2)CN([C@@H](CCC(=O)O)C(=O)O)C3=O (stereo not given in full),Potency,SKOV3,inactive
same,Potency,Tov-21-G,inactive
same,Potency,Tov112D,inactive
C=C[C@@]12COC(=O)C(=C)C1[C@@H](O)[C@H](C(=C)C(=O)OC)[C@@H](OC(=O)C(=C)CO)C2 (stereo not given in full),Potency,Tov-21-G,inactive
same,Potency,Tov112D,inactive
N#Cc1ccc(C(=O)N2CCC3(CC2)N=C(N)c2c(F)ccc(F)c2N3)cn1,Potency,Tov-21-G,inactive
same,Potency,Tov112D,inactive
O=C(Nc1ccc(S(=O)(=O)C(F)(F)F)cc1)C1=CCN(c2ncccc2C(F)(F)F)CC1,Potency,Tov-21-G,inactive
